# Screening results from PubChem BioAssay.
# Compounds with a hit are over-represented: about 2.4% of the library has one in this group of screens.
# Pol beta inh = qHTS Assay for Inhibitors of DNA Polymerase Beta; Potency, µM (titrated, usually from 114 µM), without a hit: top-dose activity change, negative = inhibition, hits mostly inhibitors; AID 485314, 2010; Pol beta primer extension/strand displacement, fluorescence kinetic; actives 1.3% (n = 340,000); further: on the % scale 0 is the no-effect control and ±100 the full control effect
#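 Values derive from four-parameter Hill fits of normalized kinetic data: reads at 0 and 10 min following addition of 50 nM substrate to 10 nM Pol beta preincubated 15 min with compound.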
# POLK inh = qHTS for Inhibitors of Polymerase Kappa; purified Pol kappa, fluorescent DNA synthesis assay, 10 min; Potency, µM (series often up to 107 µM), inactives show top-dose activity, negative = inhibition, usual class: inhibitors; actives 0.53% (n = 400,000); AID 588579, 2011; further: on the % scale 0 is the no-effect control and ±100 the full control effect
# Target sequence (Q9UBT6 whole entry, looked up): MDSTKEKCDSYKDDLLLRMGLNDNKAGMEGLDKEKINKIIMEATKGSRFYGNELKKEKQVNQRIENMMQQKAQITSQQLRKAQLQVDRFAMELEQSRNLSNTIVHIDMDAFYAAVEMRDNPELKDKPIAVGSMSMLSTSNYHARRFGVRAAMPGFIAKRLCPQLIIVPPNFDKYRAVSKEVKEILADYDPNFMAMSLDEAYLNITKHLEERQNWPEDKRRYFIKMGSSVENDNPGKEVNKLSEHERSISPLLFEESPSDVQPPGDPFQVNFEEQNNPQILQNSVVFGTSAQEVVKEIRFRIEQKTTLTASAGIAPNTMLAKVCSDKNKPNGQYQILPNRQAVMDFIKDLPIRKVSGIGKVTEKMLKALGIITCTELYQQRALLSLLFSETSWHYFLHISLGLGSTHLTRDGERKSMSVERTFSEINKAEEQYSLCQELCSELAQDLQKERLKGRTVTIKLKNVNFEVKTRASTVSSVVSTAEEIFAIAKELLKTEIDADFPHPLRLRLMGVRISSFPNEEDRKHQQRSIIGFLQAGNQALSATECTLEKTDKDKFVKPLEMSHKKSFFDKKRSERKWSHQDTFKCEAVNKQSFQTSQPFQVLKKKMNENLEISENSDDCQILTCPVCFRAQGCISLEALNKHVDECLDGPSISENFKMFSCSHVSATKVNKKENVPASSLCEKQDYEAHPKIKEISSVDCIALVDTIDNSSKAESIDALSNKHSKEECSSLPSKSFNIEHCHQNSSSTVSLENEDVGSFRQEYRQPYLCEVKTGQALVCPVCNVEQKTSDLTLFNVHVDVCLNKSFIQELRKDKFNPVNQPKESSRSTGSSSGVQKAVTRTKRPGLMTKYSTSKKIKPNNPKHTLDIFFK
#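 First, compounds were pin-transferred onto 10 nM Pol kappa. After 15 min at room temperature, substrate was added to 50 nM final. Fluorescence was then measured kinetically at 0 and 10 min.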
# L3MBTL1 block = qHTS Assay for the Inhibitors of L3MBTL1 | Potency, µM (highest dose often 57.1 µM), for the others: at the highest dose activity, negative = inhibition, most hits filed as inhibitors | actives 0.66% (n = 230,000) | AlphaScreen L3MBTL1–H3K9me1 peptide binding | Lethal(3)malignant brain tumor-like protein 1 (Homo sapiens), Q9Y468; further: on the % scale 0 is the no-effect control and ±100 the full control effect; nearly all actives have a fitted effect of over 60% in size
#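 First, the protein-peptide complex forms for 30 min at room temperature (L3MBTL1 50 nM, biotinylated H3K9me1 peptide 75 nM). Next, compounds are pin-transferred and incubated 30 min. Finally, AlphaScreen beads are added and read after 30 min.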
# Pol iota inh = qHTS for Inhibitors of Polymerase Iota. Pol iota fluorescent replication assay, 10 min. Potency, µM (titrated, usually from 115 µM), for inactives: top-dose activity, negative = inhibition, actives largely listed as inhibitors. actives 1% (n = 390,000)
#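 Fluorescent replication assay read twice, at 0 min and 10 min after adding 50 nM (final) substrate. Enzyme (10 nM) and compounds were first incubated 15 min at room temperature; enzyme-free buffer wells were negative controls.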
# Pol eta inh = qHTS for Inhibitors of Polymerase Eta; DNA polymerase eta (Homo sapiens), Q9Y253; recombinant Pol eta, fluorescent DNA replication assay; Potency, µM (titrated, usually from 114 µM), for the others: at the highest dose activity change, negative = inhibition, most hits filed as inhibitors; actives 1.2% (n = 390,000); AID 588591, 2011; further: on the % scale 0 is the no-effect control and ±100 the full control effect
#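 Pol eta at 10 nM preincubated with compounds 15 min at room temperature; reaction started with fluorescent substrate (50 nM final) and read kinetically at 0 and 10 min.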
# Active calls of the source: *; ? = inconclusive; · = no result given; ! = a repeat was not active; [ ] = another dose, or the depositor's remark. The call rests on the fitted dose curve; in most records, active means well fitted curve in the direction sought with a large enough effect; inconclusive means small, poorly fitted or top-dose-only effect, or another doubt; inactive means no such curve, though single readings can be large; an effect the other way counts as inactive or inconclusive. Potency means the concentration at half of the fitted maximal effect.
SMILES,Pol beta inh,POLK inh,L3MBTL1 block,Pol iota inh,Pol eta inh
Cc1ccc(-n2cc(-c3ccccc3)c3c(N4CCCCC4)ncnc32)cc1,8%,-1%[60.1 µM],·,9%,-24%
NC(=O)[C@@H]1CCCNc2c(I)cc([N+](=O)[O-])cc2C(=O)N[C@@H](CCC(=O)O)C(=O)N[C@@H](CO)C(=O)N1,5%,9%,10%,5%,-3%
COc1cc(CNc2ccc(O)cc2)cc(Br)c1OCc1ccccc1,-1%,-15%,-26%,16µM*,?
CC(=O)O[C@@H]1CC[C@@]2(C)[C@H](C1)[C@H](OC(C)=O)C[C@@H]1[C@@H]2C[C@H]2[C@@H]3CN4C[C@H](C)CC[C@H]4[C@H](C)[C@H]3CC[C@@]12O,·,19%[60.1 µM],·,·,·
O=C(O)c1ccc(N2C(=O)/C(=C/C=C/c3ccccc3)SC2=S)cc1,?,-3%[60.1 µM],-2%,?,50µM*
O=C1C(=O)C(c2cc(O)c(O)c(O)c2)Oc2cc(O)cc(O)c21 (configuration not stated),·,1.3µM*,·,1.4µM*,·
Oc1ccc(-c2csc(-c3ccccc3)n2)cc1O,7.9µM*,-33%,-14%,71µM*,-20%
C=CCN1C(=O)/C(=C/c2ccc(O)c(OC)c2)S/C1=N/c1nccs1,1%,-17%,-4%,-26%,-18%
CCCCCCCCCCCCCCCCCCc1ccc(C(=O)/C=C/C(=O)O)cc1,·,-1%[19.4 µM],·,·,·
CCOc1ccc(C(=O)OCC(=O)NCc2ccco2)cc1OCC,20µM*,?,?,?,?
O=C(COC(=O)c1cc2c(s1)CCCC2)Nc1ccc(Cl)cn1,-25%,7%,-1%,21%,-2%
CC1CCCCC1NC(=O)COC(=O)c1ccc([N+](=O)[O-])o1 (configuration not stated),·,-19%,?,32µM*,89µM*
Cc1cc(C)c2oc(-c3ccc(C)c(NC(=O)/C=C/c4ccco4)c3)nc2c1,?,-38%,·,22µM*,?
O=C(NNC(=O)c1ccc(NC(=O)c2ccccc2)cc1)Nc1ccccc1,11µM*,?,-3%,40µM*,?
COc1cc(/C=C2/C(=N)N3C(SC)=NSC3=NC2=O)ccc1OC(=O)c1ccco1,3%,-15%,·,?,-7%
COC/C=C/C1=CC2=CC(=O)C(C)(OC(=O)c3cnc4ccccc4n3)C(=O)C2=CN1CC(C)C (configuration not stated),·,?,·,?,25µM*
CCN(CC)C(=O)CSc1nc(-c2ccccc2F)nc2c1Cc1c(CO)cnc(C)c1O2,-17%,1%,·,-3%,-4%
COc1ccc(CN2C=C3C(=O)C(C)(OC(=O)C4CCCC4)C(=O)C=C3C=C2c2ccsc2)cc1 (configuration not stated),-17%,-34%,·,-4%,4%
CC[C@H](C)[C@H](NC(=O)[C@H](C)NC(=O)CNC(=O)[C@H](CCCCN)NC(=O)[C@H](CC(N)=O)NC(=O)[C@H](CO)NC(=O)CN)C(=O)N[C@H](C(=O)NCC(=O)N[C@@H](CC(C)C)C(=O)N[C@@H](CCSC)C(=O)O)[C@@H](C)CC,·,2%[60.1 µM],·,·,·
O=C(Cc1ccccc1)N/N=C/c1ccc(OC(=O)/C=C\c2ccco2)cc1,-27%,?,15%[11.4 µM],?,-16%
CCOc1ccccc1C(=O)N1CC(=O)Nc2ccc(C)cc2C1c1ccccc1 (configuration not stated),1%,4%,·,3%,-16%
O=C(N/N=C/C=C/c1ccc([N+](=O)[O-])cc1)c1cccs1,7.1µM*,-16%,-1%,?,?
COc1cccc(N=c2oc3c(C)ncc(CO)c3cc2C(=O)Nc2ccccc2OC)c1,0%,·,-2%,·,·
COc1ccc(C2CC(=O)c3c(O)cc(O)cc3O2)cc1O (configuration not stated),·,-17%,·,-8%,1%
Cc1cccc(NC(=O)CN2C(=O)N/C(=C/c3ccc(-c4cccc(C(=O)O)c4C)o3)C2=O)c1,?,-23%,?,-9%,79µM*
SMILES,Pol beta inh,POLK inh,L3MBTL1 block,Pol iota inh,Pol eta inh
COc1ccc(NCc2ccc([N+](=O)[O-])s2)cc1,22µM*,-27%,?,-11%,-7%
Cc1cc(NS(=O)(=O)c2ccc(NC(=O)c3cnc4sccn4c3=O)cc2)nc(C)n1,?,?,-2%,?,8.9µM*
COc1ccc(-c2nnc(C3CCN(C(=O)c4ccccc4F)CC3)o2)cc1,24%,-18%,·,10%,5%
COc1ccccc1CNC(=O)C(=O)NCCC1CCCCN1S(=O)(=O)c1cccs1 (configuration not stated),·,89µM*,-10%,40%,0%
CC1(C)CC(=O)C=C(c2ccc(-c3cnc4ccccc4c3)cc2)C1=O,·,·,·,·,-23%
CCCCC(Sc1ccc2nnc(-c3ccccn3)n2n1)C(=O)O (configuration not stated),·,-14%,·,-2%,·
CCc1cc2c(=O)n(Cc3ccco3)c(SCC(=O)N(C)C3CCS(=O)(=O)C3)nc2s1 (configuration not stated),20µM*,?,?,?,-10%
O=C1NNC(c2ccccc2)=N/C1=C\c1ccco1,10µM*,-41%,?,?,?
Cc1nc2nc(NCc3ccc(Cl)cc3)[nH]n2c(=O)c1Cc1ccccc1,-9%,9%,·,1%,1%
O=C1NC(=S)S/C1=C/c1ccc(OC(=O)c2ccco2)cc1,?,-2%,·,-12%,?
CS(=O)(=O)N1N=C(c2ccccc2)CC1c1ccc2c(c1)OCO2 (configuration not stated),?,-6%,-14%,-1%,32µM*
CCN(CC)c1ccc(NS(=O)(=O)c2cc3[nH]c(=O)c(=O)[nH]c3cc2C)c(C)c1,50µM*,?,·,?,-24%
C[C@@H]1CN([C@@H](C)CO)C(=O)CCCn2nncc2CO[C@@H]1CN(C)S(=O)(=O)c1cccc(F)c1,·,·,·,·,5%
CCCCn1c(N)c(-c2nc3ccccc3o2)c2c([N+](=O)[O-])nn(CC)c(=O)c21,14%,-3%,-2%,-21%,3.5µM*
Cc1cc(/C=C(/C#N)C(=O)Nc2ccccc2)c(C)n1-c1cccnc1,73%,4%,0%,2%,0%
CCCc1nn2c(=O)cc(COc3cccc(NC(=O)c4ccco4)c3)nc2s1,-13%,-15%,·,-25%,?
CC1CCN(S(=O)(=O)c2ccc3c(c2)CCC(=O)N3CC(=O)Nc2cccc(C#N)c2)CC1,50µM*,-8%[60.1 µM],?,?,79µM*
CCCCCCCCCCCCCCCCCCc1ccc(C(=O)/C=C\C(=O)O)cc1,·,13µM*,·,·,·
O=C(CNC(=O)c1cccc(-n2cccc2)c1)Nc1ccccc1Br,·,·,·,·,32µM*
Cc1ccc(C(=O)Nc2nc(-c3ccccn3)cs2)o1,-16%,-16%,?,-45%,-20%
Cc1ccccc1-c1nnc(SCc2ccc(F)cc2)o1,-28%,-8%,·,89µM*,7%
COc1ccc(C)cc1N(C(=O)c1snc(C(N)=O)c1N)C(C(=O)NC1CCCCC1)c1ccc(C)o1 (configuration not stated),1%,-14%,·,-2%,-10%
O=c1c2c(nc3cc(-c4ccccc4Cl)[nH]n13)CCS2,35µM*,-16%,?,-8%,0%
CCSc1nnc(NC(=O)C2CCCCC2)s1,1%,-5%,3%,20%,-17%
Cc1cc(C)cc(NC(=O)Cn2nnc(C(=O)NCc3ccccc3Cl)c2N)c1,16%,11%,·,?,-9%
CCCCC[C@H](O)/C=C/C1=C(CCCCCCC(=O)O)C(=O)CC1,?,50µM*!,?,45µM*,25µM*
Cc1ccc(NC(=O)/C(C#N)=C(\N)C(Cl)(Cl)Cl)nc1,0%,-2%,·,263%,45µM*
